Compound activity (PubChem)
Sampled rows, rich in hits. Any-hit rate of the full collection: about 3.5%.
KCNK9 block – KCNK9 potassium channel inhibitors, primary screen, HEK293 cells, thallium flux; FluxOR thallium flux fluorescence; hits give low values; hit rate 1.2% among 310,000; Potassium channel subfamily K member 9 (Homo sapiens), Q9NPC2; B-score at 10 µM;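 active = ratio B-score over 3 SD below the library mean, with starting fluorescence within 5 SD of its mean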;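 note: negative B-score means less thallium flux so channel inhibition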
Kir21 inh – inhibitors of mouse Kir2.1 inward-rectifier potassium channel. HEK293-Kir2.1, FluxOR thallium flux fluorescence; hits give low values. B-score at 10 µM. hit rate 0.85% among 310,000;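 active = fluorescence ratio B-score at or below minus 3 SD of library scores, with starting-brightness B-score within 2 SD, cut at about -4.2 in these data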;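 note: channel flux triggered by added potassium and thallium sulfate stimulus; B-score of peak minus minimum fluorescence over baseline after thallium stimulus; more negative B-score means stronger Kir2.1 block with less thallium influx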
Target sequence (P35561 whole entry, looked up): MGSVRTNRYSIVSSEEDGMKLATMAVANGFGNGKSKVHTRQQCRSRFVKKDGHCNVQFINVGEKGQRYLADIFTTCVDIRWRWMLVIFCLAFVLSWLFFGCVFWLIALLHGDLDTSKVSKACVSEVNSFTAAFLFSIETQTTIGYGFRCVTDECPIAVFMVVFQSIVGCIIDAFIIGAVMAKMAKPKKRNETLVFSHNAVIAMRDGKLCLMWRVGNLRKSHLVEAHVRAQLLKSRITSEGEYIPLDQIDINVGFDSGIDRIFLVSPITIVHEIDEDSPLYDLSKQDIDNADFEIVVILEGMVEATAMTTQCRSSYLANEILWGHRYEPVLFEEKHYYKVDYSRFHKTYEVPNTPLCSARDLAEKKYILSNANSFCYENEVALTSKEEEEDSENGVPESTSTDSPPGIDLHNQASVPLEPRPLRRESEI
ANO1 activ – TMEM16A chloride channel activators or potentiators, primary screen, cell-based, HTS. B-score at 10 µM. hit rate 0.3% among 340,000. AID 623877, 2012. HEK293 TMEM16A/YFP-H148Q/I152L, iodide quench fluorescence; hits give low values. Anoctamin-1 (Mus musculus), Q8BHY3;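 active = fluorescence-ratio B-score plate-corrected deviation score at least 3 library SD below zero, with starting fluorescence score within 5 deviations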;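 note: channel opened by trigger with iodide after compound preincubation; score built on the fluorescence ratio of max minus min over baseline; more negative score means more quench and so TMEM16A activation or potentiation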
ANO1 block – TMEM16A chloride channel inhibitors, primary screen, cell-based, HTS; Anoctamin-1 (Mus musculus), Q8BHY3; normalized B-score (activity score, 25-100; higher = stronger inhibition) at 10 µM; AID 588511, 2011; HEK293 TMEM16A/YFP iodide influx fluorescence, ionomycin; hit rate 1.2% among 310,000;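 active = ratio plate-corrected score three or more library SD toward inhibition, starting fluorescence score within five deviations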;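 note: score derived from kinetic fluorescence span divided by baseline fluorescence per well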
KCNK3 block – human KCNK3 channel inhibitors, primary screen, CHO cells, FluxOR thallium flux, B-score; B-score at 10 µM; FluxOR fluorescence; hits give low values; hit rate 0.84% among 340,000; Potassium channel subfamily K member 3 (Homo sapiens), O14649;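 active = B-score under library mean minus 4 SD, starting fluorescence ratio at most library mean plus 5 SD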;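 note: more negative B-score means stronger inhibition of thallium flux through KCNK3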
KCNK9 block conf – KCNK9 potassium channel inhibitors, confirmation, HEK293 cells, thallium flux, duplicate | shares compounds with KCNK9 block | FluxOR thallium flux fluorescence | inhibition, % at 10 µM | hit rate 43% among 4,900 | AID 492992, 2010;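 active = thallium signal inhibited by more than 5 SD of the compound-free buffer control wells, on both duplicate plates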;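 note: 0% = assay buffer control wells without compound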
Kir21 sel – mouse Kir2.1 channel inhibition, confirmation, selectivity assay for KCNK9 modulator project, cell-based, HEK293, thallium flux; shares compounds with KCNK9 block; Kir2.1 cells, FluxOR thallium flux fluorescence; inhibition, % at 10 µM; hit rate 4% among 4,900; AID 492993, 2010;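 active = thallium signal drop more than 5 SD beyond the mean of the no-compound control wells, seen in both duplicate plates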;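 note: signal is fluorescence rise after thallium addition divided by baseline fluorescence; plate controls were assay buffer only for no effect and full block by chlorpromazine control for full effect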
HEK293 Tl ctr – thallium flux in non-induced HEK293 cells, confirmation, counter-screen for KCNK9 inhibitor project, cell-based, second counter screen, non-induced KCNK9-HEK293; shares compounds with KCNK9 block; FluxOR thallium flux; inhibition, % at 10 µM; hit rate 40% among 4,900; AID 492997, 2010;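 active = thallium signal drop beyond 5 SD of the untreated control mean, on both duplicate plates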;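 note: plate controls were buffer only IC0 wells for no effect and SID17386958 at its maximal inhibitory level for full effect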
* = called active by the depositor; i = inactive; / = not tested or not shown.

SMILES | KCNK9 block | Kir21 inh | ANO1 activ | ANO1 block | KCNK3 block | KCNK9 block conf | Kir21 sel | HEK293 Tl ctr
Cc1ccc2oc(C(=O)N(Cc3ccc(N(C)C)cc3)CC3CCCO3)c(C)c2c1 (configuration not stated) | i | -0.35 | i | i | i | i | i | i
CN[C@H](C)C(=O)NC[C@H]1O[C@@H](n2cnc3c(N)ncnc32)[C@H](O)[C@@H]1O | / | / | / | / | i | / | / | /
Cc1ccc(C(=O)c2coc3c2C(=O)C(=O)c2ccccc2-3)cc1 | -9.4* | -0.44 | i | i | i | i | i | i
Cc1ccc(S(=O)(=O)N2CCCC2C(=O)OCC(=O)Nc2ccc3c(c2)OCO3)cc1 (configuration not stated) | i | 0 | i | i | i | / | / | /
Cc1nn(C)c(Oc2cccc(Cl)c2)c1C#N | i | 0.22 | i | i | i | / | / | /
COCc1ccc(C(=O)N2CCCC(C(=O)c3ccc(SC)cc3)C2)s1 (configuration not stated) | i | -0.54 | i | i | i | i | i | i
CC(=O)C1=C(C)NC(SCC(=O)c2ccc(Cl)cc2Cl)=C(C#N)C1c1ccco1 (configuration not stated) | -10* | -0.23 | i | i | -9.6* | 61%* | i | 36%*
COc1cc(CN2CCCC(C(=O)c3ccc4c5c(cccc35)CC4)C2)cc(OC)c1O (configuration not stated) | i | -2.6 | i | i | i | i | i | i
CSc1nnc(C)c(=O)n1COC(=O)c1ccc(S(=O)(=O)N2CCCC2)cc1 | i | -0.6 | i | i | i | / | / | /
CCOC(=O)CSc1nc(C)cc(C)c1C#N | i | 0.84 | i | i | i | / | / | /
CCN1C(=O)[C@H]2[C@@H](c3ccc(-c4cccc(Cl)c4)c(OC)c3)N[C@@](CC(C)C)(C(=O)OC)[C@H]2C1=O | -9.9* | -0.67 | i | i | i | 44%* | i | 44%*
CCCOc1ccc(C(=O)C(CN2CCOCC2)c2ccccc2)cc1 (configuration not stated) | i | -0.27 | i | i | i | i | i | i
COc1ccc(C2=NN(C(=O)c3ccccc3)C(c3cccc([N+](=O)[O-])c3)C2)cc1 (configuration not stated) | -18* | -0.79 | i | i | i | 54%* | i | 28%*
O=C1C[C@@H](c2ccc(O[C@@H]3O[C@H](CO)[C@@H](O)[C@H](O)[C@H]3O)cc2)Oc2cc(O)ccc21 | i | -0.63 | i | i | i | / | / | /
Cc1csc(NC(=O)c2c(O)c3c(n(CC(C)C)c2=O)CCCC3)n1 | -14* | 0.03 | i | i | -9.8* | 55%* | i | 35%*
CC1(C)CC(=O)C2=C(C1)N(c1ccccc1)C(=O)C2(O)C(F)(F)F (configuration not stated) | i | -0.01 | i | i | i | / | / | /
CCSc1nnc(NC(=O)c2ccc(Br)s2)s1 | i | -0.34 | i | i | i | / | / | /
COc1ccc(C(C)=O)cc1CSc1ccc2c(c1)OCCO2 | i | -2.6 | i | i | i | i | i | i
O=C(O)CC1(CC(=O)Nc2ccccc2Br)CCCC1 | i | -0.66 | i | i | i | / | / | /
COc1ccc(-c2sc(Nc3ccccc3)n[n+]2-c2ccc(F)cc2)cc1Br | i | -1 | i | i | i | / | / | /
COc1ccc(C(=O)N/N=C/c2ccc(OC)c(CN3CCN(c4ccc(F)cc4)CC3)c2)cc1 | i | 1 | i | i | i | i | i | i
COc1ccc(OC)c(S(=O)(=O)Nc2cc(Cl)cc(Cl)c2)c1 | i | 0.06 | i | i | i | / | / | /
CCOC(=O)c1c(C)nc2c(c1-c1cc(OC)c(OC)c(OC)c1)C(=O)c1ccccc1-2 | i | -0.93 | i | i | i | / | / | /
COc1ccc(Cl)cc1Nc1ncnc2sc(C)c(S(=O)(=O)N3CCC(C)CC3)c12 | -9.7* | -1.2 | i | i | i | 48%* | i | 34%*
Cn1c(=O)c2c(nc(CN3CCN(c4ccccc4F)CC3)n2CCCc2ccccc2)n(C)c1=O | i | 0.39 | i | i | i | i | i | i
SMILES | KCNK9 block | Kir21 inh | ANO1 activ | ANO1 block | KCNK3 block | KCNK9 block conf | Kir21 sel | HEK293 Tl ctr
COc1ccc(NCc2nc3ccccc3n2CCOc2ccccc2)cc1 | -11* | -4.5* | i | i | i | i | i | 33%*
CN1CCC(N(C)C(=O)/C(C#N)=C/c2ccc(OC(F)F)cc2)CC1 | i | 0.12 | i | / | i | / | / | /
Nc1cc(C(=O)OCC(=O)NCCNC(=O)COC(=O)c2ccc(Cl)c(N)c2)ccc1Cl | i | 0.98 | i | i | i | / | / | /
CCCCOC(=O)c1ccc(N/C(=N\S(=O)(=O)c2ccccc2)c2ccccc2)cc1 | -12* | 0.86 | i | i | i | 52%* | i | 37%*
O=C(OCn1nnc2ccccc2c1=O)c1ccc2c(=O)n3c(nc2c1)CCC3 | i | 1.6 | i | i | i | / | / | /
CCOC(=O)C(C#N)(Cc1cc(OC)cc(OC)c1)Cc1cc(OC)cc(OC)c1 | -14* | 1.9 | i | i | i | 56%* | i | 46%*
Cc1cccc(OCCn2c(-c3ccco3)nc3ccccc32)c1 | -10* | -1.9 | i | i | i | 30%* | i | 34%*
CCN(CC)c1ccc(-c2nn3c(-c4n[nH]c5c4CCC5)nnc3s2)cc1 | -14* | 0.89 | i | i | -9* | 44%* | i | 36%*
CC(c1ccncn1)N(C)C(=O)c1ccc2oc(Cc3ccccc3)nc2c1 (configuration not stated) | i | -1.6 | i | i | i | / | / | /
